Measured values reported in PubChem BioAssay (NCATS).
Records with an inconclusive call do not appear. Unmarked numbers belong to inactive results. Calls follow the shape of the dose curve; as a rule, active = well fitted inhibition curve with a large enough effect; inconclusive = small, poorly fitted or top-dose-only effect; inactive = no such curve, though single readings can be large or run the other way.

These molecules were tested against Retinaldehyde dehydrogenase 3 (Homo sapiens) (UniProt P47895) (assay: qHTS for Inhibitors of the Aldehyde Dehydrogenase Family (ALDH1A3) Primary screen (AID 2061315;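 also: plate controls were DMSO vehicle for no effect and reference inhibitor for full effect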)). Conditions: ALDH inhibition qHTS; series mostly up to 56 µM; activity change, negative = inhibition: at the top concentration.

Structure (SMILES)	activity change, negative = inhibition
CC(C)C(C(=O)N(C)C(C)C(N)=O)N(C)C(=O)C1CCCN1C(=O)/C=C/C=C/C(O)C(C)O (stereo not drawn)	8.63% [at 28 µM]
OC[C@H]1O[C@@H](OCc2ccccc2)[C@H](O[C@@H]2OC[C@@H](O)[C@H](O)[C@H]2O)[C@@H](O)[C@@H]1O	-28.9% [at 28 µM]
COc1cc(-c2cc(-c3cccc(O)c3)cnc2N)cc(OC)c1OC	0.177%
C=C(C)[C@@H]1CC[C@]2(C(=O)O)CC[C@]3(C)C(CCC4[C@]5(C)C(CC[C@]43C)C(C)(C)[C@@H](O)[C@@H]5C(=O)O)C12 (stereo partly drawn)	7.32% [at 28 µM]
O=[N+]([O-])c1cccc2[nH]c(CNc3nc(N4CCOCC4)nc4c3ncn4-c3ccsc3)nc12	8.62%
C/C=C/C=C/C(=O)O[C@@H]1C=C2COC(=O)[C@]2(O)[C@@]2(C)CCCC(C)(C)[C@H]12	15.1%
CC(C)c1ccc2c(c1)C(O)CC1C(C)(CO)CCCC21C (stereo not drawn)	15.4%
C=C(C(=O)O)C1CC(OC(=O)CC(C)CC)C2(C)CCCC(=C)C2C1 (stereo not drawn)	4.29%
